In all, about 5,500 compounds went through this assay and about 2,000 (36%) were called active. Roughly 18% stayed inconclusive and do not appear here. Rule as the data show it: active = normalized growth mostly below about 0.91 (no sharp cut-off); inconclusive = no clear call, values can overlap the other calls; inactive = mostly above about 0.92. Some of the results follow.
Test: chemical genetic growth profiling, strain panel (AID 1159580);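 also: tested at 20 µM; growth read once vehicle control cultures reached saturation at 30 °C; 1 = growth at the plate median or of vehicle wells; lower values mean less growth of the strain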
Details: growth OD
[1] = S. cerevisiae deletion strains, locus YAL013W, strain DEP1, active compounds read low
[2] = S. cerevisiae deletion strains, locus YNL128W, strain TEP1, active compounds read low
[3] = S. cerevisiae deletion strains, locus YPL241C, strain CIN2, active compounds read low

Measured: normalized growth

Nc1ncn(C2OC(CO)C(O)C2O)c(=O)n1 (stereo unspecified)
inactive: [1] 1.02 | S. cerevisiae deletion strains, locus YAL040C, strain CLN3, active compounds read low 0.999 | S. cerevisiae deletion strains, locus YCL061C, strain MRC1 (second series), active compounds read low 0.999 | S. cerevisiae deletion strains, locus YER002W, strain NOP16, active compounds read low 0.997 | [2] 0.994 | S. cerevisiae deletion strains, locus YNL175C, strain NOP13, active compounds read low 0.992 | S. cerevisiae deletion strains, locus YNL197C, strain WHI3, active compounds read low 1.01 | S. cerevisiae deletion strains, locus YNL224C, strain SQS1, active compounds read low 0.988 | S. cerevisiae deletion strains, locus YOR083W, strain WHI5 (second series), active compounds read low 1 | [3] 1

NCCCCCCNS(=O)(=O)c1cccc2c(Cl)cccc12
inactive: [1] 1 | S. cerevisiae deletion strains, locus YBR021W, strain FUR4, active compounds read low 1 | S. cerevisiae deletion strains, locus YBR229C, strain ROT2, active compounds read low 0.982 | S. cerevisiae deletion strains, locus YCL029C, strain bik1, active compounds read low 0.983 | S. cerevisiae deletion strains, locus YDL035C, strain GPR1, active compounds read low 0.989 | S. cerevisiae deletion strains, locus YDL074C, strain BRE1, active compounds read low 1.02 | S. cerevisiae deletion strains, locus YDL101C, strain DUN1, active compounds read low 0.991 | S. cerevisiae deletion strains, locus YDL134C, strain PPH21, active compounds read low 0.985 | S. cerevisiae deletion strains, locus YDL185W, strain tfp1, active compounds read low 0.986 | S. cerevisiae deletion strains, locus YDL192W, strain arf1, active compounds read low 0.996 | S. cerevisiae deletion strains, locus YDR101C, strain arx1, active compounds read low 0.997 | S. cerevisiae deletion strains, locus YDR150W, strain NUM1, active compounds read low 0.987 | S. cerevisiae deletion strains, locus YDR162C, strain NBP2, active compounds read low 1.01 | S. cerevisiae deletion strains, locus YDR318W, strain mcm21, active compounds read low 0.973 | S. cerevisiae deletion strains, locus YDR388W, active compounds read low 0.99 | S. cerevisiae deletion strains, locus YDR502C, strain sam2, active compounds read low 0.984 | S. cerevisiae deletion strains, locus YEL061C, strain CIN8, active compounds read low 0.995 | S. cerevisiae deletion strains, locus YER110C, active compounds read low 0.99 | S. cerevisiae deletion strains, locus YER155C, strain BEM2, active compounds read low 1.01 | S. cerevisiae deletion strains, locus YER167W, strain BCK2, active compounds read low 0.979 | S. cerevisiae deletion strains, locus YGL078C, strain dbp3, active compounds read low 0.998 | S. cerevisiae deletion strains, locus YGL086W, strain mad1, active compounds read low 0.958 | S. cerevisiae deletion strains, locus YGL248W, strain PDE1, active compounds read low 0.968 | S. cerevisiae deletion strains, locus YGR078C, strain PAC10, active compounds read low 1 | S. cerevisiae deletion strains, locus YGR135W, strain pre9, active compounds read low 0.988 | S. cerevisiae deletion strains, locus YGR229C, strain SMI1, active compounds read low 1.01 | S. cerevisiae deletion strains, locus YGR252W, strain gcn5, active compounds read low 0.908 | S. cerevisiae deletion strains, locus YHR030C, strain SLT2, active compounds read low 0.989 | S. cerevisiae deletion strains, locus YHR079C, strain IRE1 (second series), active compounds read low 0.978 | S. cerevisiae deletion strains, locus YHR094C, strain hxt1, active compounds read low 1 | S. cerevisiae deletion strains, locus YHR129C, strain ARP1, active compounds read low 1 | S. cerevisiae deletion strains, locus YHR200W, strain rpn10, active compounds read low 0.979 | S. cerevisiae deletion strains, locus YIL066C, strain RNR3, active compounds read low 0.996 | S. cerevisiae deletion strains, locus YIL073C, strain SPO22, active compounds read low 0.957 | S. cerevisiae deletion strains, locus YIL125W, strain kgd1, active compounds read low 0.997 | S. cerevisiae deletion strains, locus YIR030C, strain dcg1, active compounds read low 0.992 | S. cerevisiae deletion strains, locus YJL095W, strain BCK1, active compounds read low 0.988 | S. cerevisiae deletion strains, locus YJL134W, strain LCB3, active compounds read low 0.995 | S. cerevisiae deletion strains, locus YJL168C, strain set2, active compounds read low 0.994 | S. cerevisiae deletion strains, locus YJL187C, strain SWE1 (second series), active compounds read low 0.993 | S. cerevisiae deletion strains, locus YJR043C, strain POL32, active compounds read low 0.971 | S. cerevisiae deletion strains, locus YJR075W, strain HOC1, active compounds read low 1.02 | S. cerevisiae deletion strains, locus YKL009W, strain mrt4, active compounds read low 0.953 | S. cerevisiae deletion strains, locus YKL068W, active compounds read low 0.999 | S. cerevisiae deletion strains, locus YKL085W, strain MDH1 (second series), active compounds read low 0.991 | S. cerevisiae deletion strains, locus YKL085W, strain MDH1, active compounds read low 0.991 | S. cerevisiae deletion strains, locus YKL190W, strain CNB1, active compounds read low 0.996 | S. cerevisiae deletion strains, locus YKR001C, strain vps1, active compounds read low 0.983 | S. cerevisiae deletion strains, locus YLR039C, strain RIC1, active compounds read low 1.01 | S. cerevisiae deletion strains, locus YLR058C, strain SHM2, active compounds read low 0.988 | S. cerevisiae deletion strains, locus YLR102C, strain apc9, active compounds read low 1 | S. cerevisiae deletion strains, locus YLR262C, strain YPT6, active compounds read low 1.02 | S. cerevisiae deletion strains, locus YLR268W, strain sec22, active compounds read low 0.999 | S. cerevisiae deletion strains, locus YLR330W, strain CHS5, active compounds read low 0.997 | S. cerevisiae deletion strains, locus YLR342W, strain FKS1 (second series), active compounds read low 0.935 | S. cerevisiae deletion strains, locus YLR371W, strain rom2, active compounds read low 0.993 | S. cerevisiae deletion strains, locus YLR418C, strain cdc73, active compounds read low 1 | S. cerevisiae deletion strains, locus YML016C, strain PPZ1, active compounds read low 0.989 | S. cerevisiae deletion strains, locus YML032C, strain rad52, active compounds read low 0.961 | S. cerevisiae deletion strains, locus YML124C, strain tub3, active compounds read low 0.987 | S. cerevisiae deletion strains, locus YMR078C, strain ctf18, active compounds read low 0.98 | S. cerevisiae deletion strains, locus YMR223W, strain ubp8, active compounds read low 0.961 | S. cerevisiae deletion strains, locus YMR263W, strain SAP30, active compounds read low 1.01 | S. cerevisiae deletion strains, locus YMR307W, strain GAS1, active compounds read low 0.942 | S. cerevisiae deletion strains, locus YNL067W, strain RPL9B, active compounds read low 1.01 | [2] 1.01 | S. cerevisiae deletion strains, locus YNL153C, strain GIM3, active compounds read low 1 | S. cerevisiae deletion strains, locus YNL233W, strain BNI4, active compounds read low 0.996 | S. cerevisiae deletion strains, locus YNL250W, strain rad50, active compounds read low 0.981 | S. cerevisiae deletion strains, locus YNL271C, strain bni1, active compounds read low 0.997 | S. cerevisiae deletion strains, locus YNL298W, strain CLA4, active compounds read low 0.983 | S. cerevisiae deletion strains, locus YNL307C, strain MCK1, active compounds read low 0.965 | S. cerevisiae deletion strains, locus YNL322C, strain KRE1, active compounds read low 0.995 | S. cerevisiae deletion strains, locus YNR052C, strain pop2, active compounds read low 0.974 | S. cerevisiae deletion strains, locus YOL006C, strain TOP1, active compounds read low 0.955 | S. cerevisiae deletion strains, locus YOL012C, strain htz1 0.747 | S. cerevisiae deletion strains, locus YOL147C, strain pex11, active compounds read low 0.994 | S. cerevisiae deletion strains, locus YOR061W, strain CKA2, active compounds read low 0.995 | S. cerevisiae deletion strains, locus YOR069W, strain VPS5, active compounds read low 0.988 | S. cerevisiae deletion strains, locus YOR136W, strain idh2, active compounds read low 0.991 | S. cerevisiae deletion strains, locus YOR144C, strain elg1, active compounds read low 0.993 | S. cerevisiae deletion strains, locus YOR184W, strain ser1, active compounds read low 0.961 | S. cerevisiae deletion strains, locus YOR316C, strain cot1, active compounds read low 0.986 | S. cerevisiae deletion strains, locus YPL055C, strain LGE1, active compounds read low 1.04 | [3] 0.998 | S. cerevisiae deletion strains, locus YPR119W, strain clb2, active compounds read low 1 | S. cerevisiae deletion strains, locus YPR141C, strain kar3, active compounds read low 0.999 | S. cerevisiae deletion strains, locus YPR163C, strain tif3, active compounds read low 0.985 | S. cerevisiae deletion strains, locus YPR167C, strain met16, active compounds read low 0.986 | S. cerevisiae deletion strains, strain wtn01, active compounds read low 0.981 | S. cerevisiae strains, strain wild type, active compounds read low 0.997

Source: PubChem BioAssay AID1159580 (chemical genetic matrix, 2015)
